Sampled rows, rich in hits. Any-hit rate of the full collection: about 9.3%.
Rab9 prom act: Rab9 promoter activation; Huh7 Rab9 promoter-luciferase reporter, luminescence, 24 h; AID 485297; Potency, µM (titrated, usually from 9.22 µM), for inactives: at the highest dose activation, negative = inhibition, hits mostly activators; 320,000 tested, 2.8% active; also: % of control where 0% means no effect; nearly all actives have a fitted effect of over 60% in size
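Stable Rab9-luc Huh7, 1500 cells/well, 2 h settle; cmpd in DMSO, 24 h, 37 °C/5% CO2; luciferase reagent 10 min RT; luminescence.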
ELG1 genotoxic: inducers of genotoxicity in HEK293T ELG1-luciferase cells | Potency, µM (series often up to 46 µM), for inactives: at the highest dose activity change, positive = activation, hits mostly activators | HEK293T ELG1-luciferase reporter, luminescence, 16 h | 330,000 tested, 1.3% active | AID 504466; also: % of control where 0% means no effect; nearly all actives have a fitted effect of over 60% in size
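HEK293T cells expressing luciferase-tagged ELG1 were exposed to compound or DMSO vehicle for 16 hr at 37 °C and 5% CO2. Luciferase activity was then measured with ONE-Glo after 30 min at room temperature.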
NPC1 promoter act: NPC1 promoter activation. Huh7 NPC1 promoter luciferase reporter, 24 h. Potency, µM (titrated, usually from 9.22 µM), inactives show at the top dose activation, actives largely listed as activators. 320,000 tested, 2.4% active. AID 485313; also: % of control where 0% means no effect; nearly all actives have a fitted effect of over 60% in size
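Quantitative HTS used a cell-based reporter: Huh7 cells stably bearing the NPC1 promoter upstream of luciferase were treated with compounds for 24 h, and promoter activation was read as luminescence.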
ELG1 repair inh: inhibitors of ELG1-dependent DNA repair in HEK293T cells | HEK293T ELG1-luciferase reporter, luminescence, 16 h; DNA damage induced by 5-fluorouridine | 330,000 tested, 2.3% active | AID 504467 | Potency, µM (titrated, usually from 46.1 µM), without a hit: at the top dose activity change, negative = inhibition, usual class: inhibitors; also: % is scaled to controls: 0 for no effect and ±100 for the full control effect; nearly all actives have a fitted effect of over 55% in size
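Overnight (16 hr) co-exposure of 2,000 cells/well to 5-fluorouridine and compound at 37 °C preceded detection. Luciferase was quantified via ONE-Glo luminescence; loss of signal denotes inhibition.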
FLuc modulator: inhibits or activates purified firefly luciferase, miR-21 counter-screen; AID 588342; 360,000 tested, 6.9% active; Potency, µM (titrated, usually from 57.5 µM), for inactives: top-dose activity change, negative = inhibition, actives largely listed as inhibitors; P08659; purified FLuc, Km substrates, luminescence inhibition;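 also: plate controls were vehicle for no effect and reference inhibitor for full effect; nearly all actives have a fitted effect of over 55% in size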
Target sequence (P08659 whole entry, looked up): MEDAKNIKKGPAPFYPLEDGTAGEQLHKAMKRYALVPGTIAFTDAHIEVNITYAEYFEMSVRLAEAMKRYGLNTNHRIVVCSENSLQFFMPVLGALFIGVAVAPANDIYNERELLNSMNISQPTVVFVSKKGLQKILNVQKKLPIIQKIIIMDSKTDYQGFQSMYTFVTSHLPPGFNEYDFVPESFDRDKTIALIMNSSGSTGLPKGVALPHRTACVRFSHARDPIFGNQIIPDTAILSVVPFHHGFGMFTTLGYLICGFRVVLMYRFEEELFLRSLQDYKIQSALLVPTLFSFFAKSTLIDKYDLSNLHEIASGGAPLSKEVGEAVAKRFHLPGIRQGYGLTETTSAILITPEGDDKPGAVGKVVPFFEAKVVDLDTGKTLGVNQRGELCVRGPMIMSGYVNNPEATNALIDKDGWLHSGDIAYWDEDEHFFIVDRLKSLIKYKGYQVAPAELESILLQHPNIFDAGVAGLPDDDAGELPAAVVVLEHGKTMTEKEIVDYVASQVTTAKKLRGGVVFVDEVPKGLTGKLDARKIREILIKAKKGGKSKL
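Biochemical qHTS of compounds, final roughly 60 µM downward over six points, against 10 nM purified firefly luciferase using Km concentrations of substrates (10 uM D-luciferin, 10 uM ATP) in Tris acetate pH 7.5 buffer; luminescence output.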
SMN2 splice up: SMN2 splice variant enhancement; HEK293 SMN2-luciferase splicing reporter, luminescence, 30-36 h; Potency, µM (top dose mostly 46.1 µM), for the others: top-dose activity change, positive = activation, most hits filed as activators; 210,000 tested, 2.8% active; AID 1458; also: % of control where 0% means no effect; nearly all actives have a fitted effect of over 55% in size
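qHTS luciferase splicing reporter: luminescence rises when SMN2 exon 7 is included in transfected HEK293 cells. Compound exposure lasted 30-36 h at 37C, with 4.5 mM final sodium butyrate as control, followed by a ONE-Glo read.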
Active calls of the source: *; ? = inconclusive; · = not tested or not shown; [ ] = remark or other dose. Calls follow the shape of the dose curve; as a rule, active = well fitted curve in the direction sought with a large enough effect; inconclusive = small, poorly fitted or top-dose-only effect, or another doubt; inactive = no such curve, though single readings can be large; an effect the other way counts as inactive or inconclusive. Potency is read from the fitted curve at half-maximal effect.

SMILES	Rab9 prom act	ELG1 genotoxic	NPC1 promoter act	ELG1 repair inh	FLuc modulator	SMN2 splice up
COc1ccc(CSc2nc3ccncc3n2CC(=O)Nc2cc(C)cc(C)c2)cc1	·	·	·	·	2.4µM*	?
Cc1cccc(NS(=O)(=O)c2ccc3c(c2)OCCO3)c1	-1%	-7%	-1%	?	4%	14µM*
O=C(Oc1cccc2cccnc12)c1ccco1	2%	-3%	-2%	2%	-12%	8%
O=C(N/N=C/c1ccc(F)cc1)c1cc(-c2ccc3c(c2)OCO3)n[nH]1	1%	4%	-2%	6%	-9%	·
Cc1ccc2nc(Nc3nc(CSc4nnc(C)s4)cc(=O)[nH]3)nc(C)c2c1	-3%	5%	-2%	1%	9.5µM*	·
Cc1cs/c(=N\N=C\c2ccccc2)n1Cc1ccco1	8%	3%	10%	?	21µM*	-17%
Cc1ccc(C(=O)OCC(=O)N2CCOCC2)c(C)c1	7%	15%	-7%	?	-9%	·
COc1ccc(C2CC(c3ccc([N+](=O)[O-])cc3)=NN2C(=O)c2ccccc2)cc1OC (stereo unspecified)	1%	-8%	-5%	?	-3%	-4%
CC1(c2ccc(OC(F)F)cc2)NC(=O)N(CC(=O)NC2CCCC2)C1=O (stereo unspecified)	-3%	1%	-3%	7%	3%	·
COc1ccc(-n2c(-c3ccc(Cl)cc3)c[n+]3c2CCc2ccccc2-3)cc1	-13%	-13%	-19%	2.3µM*	-2%	-86%
CCc1cc[n+](C2=C([O-])c3ccccc3C(=O)/C2=N\S(=O)(=O)c2cccs2)cc1	-21%	-18%	-9%	16µM*	?	·
O=C(CSc1nnc2[nH]c(=O)cc(-c3ccccc3)n12)Nc1ccccc1C(F)(F)F	·	·	·	·	2.7µM*	·
CCCc1cc(=O)[nH]c(N/N=C/C=C\c2ccccc2)n1	7%	-5%	-2%	-14%	-15%	-16%
O=C(O)c1cc(N2N=C(C(F)(F)F)/C(=C/C=C/c3ccco3)C2=O)ccc1Cl	-3%	-2%	-4%	-2%	24µM*	·
COc1cccc(NC(=O)Nc2ccccc2SC)c1	15%	15%	17%	24%	17µM*	22%
COc1ccccc1NC(=O)Nc1cc(NC(=O)Nc2ccccc2OC)c(C)nc1C	-7%	?	-6%	?	-1%	31%
CN(c1ccccc1)c1ccc(/C=N/N2CCOCC2)cc1	1.3µM*	18µM*	1.8µM*	?	1.7µM*	7.9µM*
O=C(Nc1ccc(Cl)c(S(=O)(=O)N2CCCCC2)c1)c1cnccn1	-5%	-1%	-2%	-16%	-1%	·
COc1cc(CNC(=O)c2cccc(COc3ccc(Cl)cc3)c2)cc(OC)c1	0.22µM*	?	0.71µM*	?	11µM*	2.5µM*
O=C(N/N=C/c1c[nH]c2ccccc12)c1ccncc1	9%	9%	6%	19%	?	6%
COc1ccccc1CN(C)C(=O)c1cc(C)nc2ccccc12	-7%	-15%	?	-29%	-10%	·
CC(C)(C)NC(=O)C(=O)NNC(=O)c1ccc(C(C)(C)C)cc1	-2%	1%	-2%	6%	-5%	11%
O=C(CCCN1C(=O)/C(=C\c2ccco2)SC1=S)Nc1ccc2ccccc2c1	0%	0%	4%	10%	-1%	265%
COc1cc(N=Nc2ccc3ccccc3c2)ccc1O	?	12µM*	3.2µM*	?	5.4µM*	·
COCCN=c1scc(-c2cc(OC)c(OC)c(OC)c2)n1/N=C/c1c(C)[nH]c2ccccc12	0%	-7%	-1%	7.3µM*	-5%	21%
SMILES	Rab9 prom act	ELG1 genotoxic	NPC1 promoter act	ELG1 repair inh	FLuc modulator	SMN2 splice up
COC(=O)C(C)Nc1cccc(Br)c1 (stereo unspecified)	-1%	0%	-1%	10%	1%	·
Cc1ccc2nc(-c3ccc(NC(=O)COC(=O)c4ccc(Br)o4)cc3)sc2c1	0.4µM*	1.2µM*	0.79µM*	?	3.4µM*	0.5µM*
COc1ccc(NC(=O)/C(Cl)=C(/Cl)S(=O)(=O)Cc2ccccc2)cn1	-43%	-2%	-34%	18µM*	4%	-98%
O=C(N/N=C/c1ccc2c(c1)OCO2)c1ccc2ccccc2n1	15%	?	2%	?	3µM*	1%
Cc1ccc(C)c(S(=O)(=O)N2CCCC2CNC(=O)C(=O)NCc2ccccn2)c1 (stereo unspecified)	-2%	1%	1%	-1%	-6%	·
Cc1ccc(C(=O)Nc2ccccc2N2CCCC2)cc1S(=O)(=O)N1CCOCC1	-6%	-3%	3%	?	0%	·
Cc1ccc(-n2ncc3c(N4CCCC4)ncnc32)c(C)c1	?	-7%	?	1%	?	-17%
O=C(Nc1ccc(Cl)cn1)C1CC1	-7%	5%	-1%	17%	3%	13%
Cc1cccc(C(=O)NCCNC(=O)c2ccco2)c1	3%	4%	-1%	9%	0%	·
O=C(c1ccc2nc(N3CCCCC3)sc2c1)N1CCN(Cc2ccc3c(c2)OCO3)CC1	-2%	23µM*	11%	?	-13%	-64%
CCc1nnc(NC(=O)CSc2ncc(-c3ccccc3)[nH]2)s1	1%	4%	-2%	?	?	7%
Cc1cccc(Cn2c(SCc3ccc(C(=O)NCc4cccs4)cc3)nc3ccncc32)c1	·	·	·	·	-7%	7%
COc1ccc2nc(Nc3nc(CSc4nnc(C)s4)cc(=O)[nH]3)nc(C)c2c1	-7%	4%	-4%	8%	?	-29%
COc1ccccc1C(=O)Nc1cccc(OCc2cc(=O)n3c4c(sc3n2)CCCC4)c1	·	·	·	·	6µM*	13%
CC1Sc2ccc(S(=O)(=O)CCC(=O)NCc3ccccc3)cc2NC1=O (stereo unspecified)	-5%	-3%	-2%	-8%	-3%	·
CNc1sc(C(=O)c2ccccc2F)c(N)c1-c1nc2ccccc2s1	4.5µM*	?	4µM*	?	8.5µM*	?
COC(=O)c1ccc2[nH]c(C)cc(=O)c2c1	-3%	-3%	-3%	11%	4%	-11%
CCC(=O)Nc1ccccc1C(=O)N1CCCC1	-5%	0%	0%	13%	0%	-12%
C/C(=N\NS(=O)(=O)c1ccc(Br)cc1)c1ccncc1	0%	-2%	-3%	1%	7%	·
COc1ccc(C)c2sc(=NC(=O)c3ccc(C(C)=O)cc3)n(C)c12	0.5µM*	?	0.56µM*	?	0.67µM*	·

High-throughput results deposited in PubChem BioAssay by National Center for Advancing Translational Sciences (NCATS).
